The target in assay [1] is Thioredoxin reductase 1, cytoplasmic (Rattus norvegicus) (UniProt O89049). Description: qHTS Assay for Substrates of Mammalian Selenoprotein Thioredoxin Reductase 1 (TrxR1) (AID 488772).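 Also: series mostly up to about 57 µM; 0% is about no effect; a drop in NADPH fluorescence below the no-compound background marks a TrxR1 substrate.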 The gist of the method:
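In this dual-purpose format, potential substrates are identified from the first fluorescence read after selenite addition, not from the 8-minute delta. Rat enzyme is preincubated with NADPH and then with compound at ~22 deg C.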
(In general: Quantitative high-throughput screening tests each substance at several concentrations.)

Assay [2] shares this target. Description: qHTS Assay for Inhibitors of Mammalian Selenoprotein Thioredoxin Reductase 1 (TrxR1) (AID 488773). Also: nearly all actives have a fitted effect of over 40% in size. Also: potency is read from the fitted curve at half-maximal effect. The settings on record: Potency: inhibition. The gist of the method:
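Inhibition is scored from the loss of NADPH fluorescence between first and last reads of an 8-min kinetic run. Selenite (400 uM) was the substrate, added after 15 min compound preincubation at room temperature.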

In assay [3] the target is Flap endonuclease 1 (Homo sapiens) (UniProt P39748). Description: qHTS Validation Assay for the Inhibitors of Human Flap endonuclease 1 (FEN1) (AID 488816). Also: % is scaled to controls: 0 for no effect and ±100 for the full control effect. The gist of the method:
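Steps: add FEN1 (10 nM reagent) or buffer only; pin compounds; hold 15 min at room temperature; start with substrate, 50 nM final; read at 0 and 15 min; correct, normalize and fit a four-parameter Hill curve.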

Assay [4] addresses M-phase phosphoprotein 8 (Homo sapiens) (UniProt Q99549). Nature of the assay: qHTS Validation Assay for Inhibitors for MPP8 Chromodomain Interactions with Methylated Histone Tails (AID 488949). Also: nearly all actives have a fitted effect of over 55% in size. Also: potency is read from the fitted curve at half-maximal effect. The procedure, abridged: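 AlphaScreen read-out: streptavidin donor and nickel chelate acceptor beads (final 10 ug/mL), 30 min in the dark at RT. Complex of 50 nM MPP8 and 50 nM b-H3(1-18)K9me3 peptide had been exposed to compounds for 30 min beforehand.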

Assay [5] addresses Chromobox protein homolog 1 (Homo sapiens) (UniProt P83916). Description: qHTS Validation Assay for Inhibitors of HP1-beta Chromodomain Interactions with Methylated Histone Tails (AID 488953). Also: nearly all actives have a fitted effect of over 50% in size. Also: potency is read from the fitted curve at half-maximal effect. The procedure, abridged: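 Disruption of preformed HP1-beta:H3K9me3 peptide complexes (both 50 nM, PBS pH 7.4 with 0.01% Tween-20) is measured by AlphaScreen after 30 min compound exposure at room temperature, using streptavidin donor and nickel chelate acceptor beads at 10 ug/mL final.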

Assay [6] addresses Methanococcus maripaludis chaperonin (MmCpn) (UniProt Q6LX38). Nature of the assay: High-Throughput Screening for Modulators of Cytosolic Chaperonin Activity: MmCpn Primary Screen (AID 488978).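 Also: 50 nM MmCpn enzyme hydrolysing 30 µM ATP at 37 °C; 0% is about no effect.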 The gist of the method:
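ADP formation read by HTRF Transcreener, 665/590 nm emission after 320 nm excitation. Enzyme: archaeal chaperonin at 50 nM final; substrate ATP 30 uM final; 10 min, 37C, after 5 min compound preincubation at RT.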

The target of assay [7] is D(1A) dopamine receptor (Homo sapiens) (UniProt P21728). Description: HTS Assay for Allosteric Agonists of the Human D1 Dopamine Receptor: Primary Screen for Agonists (AID 488981). Also: 0% is about no effect. The procedure, abridged: (§1)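 Tetracycline-induced HEK293 T-REx cells force-coupled to calcium signalling were incubated overnight at 30 C and dye-loaded at room temperature. Calcium flux over 180 s after compound addition flagged agonists; a further 180 s read after EC20 dopamine flagged potentiators.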

Assay [8] has the same target. Nature of the assay: HTS Assay for Allosteric Agonists of the Human D1 Dopamine Receptor: Primary Screen for Potentiators (AID 488982). Also: 0% is about no effect. The gist of the method: as §1
The target is the same in assay [9]. Description: HTS Assay for Allosteric Agonists of the Human D1 Dopamine Receptor: Primary Screen for Antagonists (AID 488983).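 Also: calcium flux response to an EC80 dopamine challenge measured with no-wash dye; % is scaled to controls: 0 for no effect and ±100 for the full control effect; nearly all actives have a fitted effect of over 65% in size.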 The procedure, abridged:
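Kinetic fluorescence at 1 cycle/sec tracked intracellular calcium in force-coupled, tetracycline-inducible HEK293 T-REx D1 cells. Loss of response to an EC80 dopamine dose, given 180 s after compound, marked antagonists.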

The nature of assay [10]: Validation screen for small molecules that induce genotoxicity in human embryonic kidney (HEK293T) cells expressing luciferase-tagged ELG1 (AID 493106). Also: 0% is about no effect. The procedure, abridged:
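Cells were dispensed at 2,000 per well, then 23 nL compound or DMSO was pinned in. After 16 hr at 37 °C and 5% CO2, ONE-Glo reagent was added. Luciferase activity was measured following 30 min at room temperature.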

A short description of assay [11]: Nrf2 qHTS screen for inhibitors: Validation (AID 493153; active = well fitted inhibition curve with a large enough effect in the main read-out, with a control signal flat, not every such curve was filed as active). The settings on record: Potency: luciferase luminescence; viability change: measured here: cytotoxicity max response. The gist of the method: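 A549 ARE_Fluc, 5% FBS OPTI-MEM; cpd titration, 18-24 h, 37°C/5% CO2. Read 1: CellTiter-Fluor (Ex 405/Em 525), cytotox. Read 2: luciferase lum, Nrf2 activity.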
A short description of assay [12]: qHTS for Inhibitors of Cell Surface uPA Generation: Validation Assay (AID 493164).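 Also: RAW 264.7 macrophage cells exposed to compound for 18 h; 0% is about no effect.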 The gist of the method:
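ATP-Lite luminescence read-out: ATP remains high when uPA activity-dependent LF translocation into the cytoplasm is blocked. RAW 264.7 cells, 18 h compound exposure at 37 C; 7-point titration, 2.45 nM to 38.3 uM final.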

A short description of assay [13]: Quantitative high throughput screen for delayed death inhibitors of the malarial parasite plastid, 48 hour incubation (AID 488752). Also: nearly all actives have a fitted effect of over 65% in size. Also: potency is read from the fitted curve at half-maximal effect. The procedure, abridged:
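First, compound was pinned into RPMI 1640 medium containing 0.5% Albumax. Next, reporter-parasite-infected erythrocytes were added to 2% hematocrit and 0.1% parasitemia. After 48 h at 37 C under 5% CO2, luciferase detection reagent was added and luminescence read.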

In assay [14] the target is Transient receptor potential cation channel subfamily V member 1 (Homo sapiens) (UniProt Q8NER1). Nature of the assay: HTS Assay for Compounds that Act as Enhancers of the Vanilloid Receptor 1 (AID 488979). Also: 0% is about no effect. The procedure, abridged:
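TRPV1-expressing cells loaded with Fluo-8 calcium dye; compounds added and calcium influx read kinetically for 3 min (agonist phase), then capsaicin at EC20 added and read 2 min more for enhancement. Fluorescence ex 480/em 520 nm.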

Assay [15] concerns the target Thyrotropin receptor (Homo sapiens) (UniProt P16473). Description: qHTS Assay for Antagonists of the Thyroid Stimulating Hormone Receptor (AID 488980). Also: series mostly up to about 58 µM; 0% is about no effect. The procedure, abridged:
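TSHR-HEK293 cells; 70 uM RO 20-1724 PDE inhibitor; compound + EC80 TSH (4 nM final); anti-cAMP cryptate antibody/cAMP-d2 in lysis buffer, 30 min RT; HTRF 665/620 nm read.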

Assay [16] concerns the target Thyrotropin-releasing hormone receptor (Homo sapiens) (UniProt P34981). Description: qHTS for Small Molecule Agonists and Allosteric Enhancers of Human TRH Receptor: Validation Screen for Agonists (AID 493127;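 active = calcium activation more than 3 SD above the typical response in the agonist read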;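 also: intracellular calcium rise by fluo-8 fluorescence before TRH EC20 addition; 0% is about no effect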). Particulars: TRH receptor agonist cell assay; at 2 µM; stronger effect = higher value. The gist of the method:
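Compounds are added by online pintool to dye-loaded TRHR cells while fluorescence is recorded every second. A rise in calcium signal during the agonist read marks activation; a later 10 nM TRH addition (EC20) serves the separate enhancer mode.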

For assay [17], the target named is ATP-dependent 6-phosphofructokinase (Trypanosoma brucei brucei) (UniProt O15648). Description: qHTS Assay to Find Inhibitors of T. brucei phosphofructokinase: hit validation (AID 492961).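 Also: luminescence reports ADP formed as PFK phosphorylates fructose-6-phosphate with ATP; series mostly up to about 51 µM; % is scaled to controls: 0 for no effect and ±100 for the full control effect.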 The procedure, abridged: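 Percent activity derived from corrected luminescence, normalized between 0x and 1x enzyme controls, then fitted to concentration-response curves. Conditions: 1.25 nM PFK, 0.1 mM ATP, 0.5 mM F6P, 45 min RT.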

Assay [18] can be described thus: Quantitative high throughput screen for delayed death inhibitors of the malarial parasite plastid, 96 hour incubation (AID 488745). Also: potency is read from the fitted curve at half-maximal effect; nearly all actives have a fitted effect of over 70% in size. The gist of the method: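 Readout is firefly luciferase luminescence from an integrated reporter in P. falciparum; lower signal marks inhibited growth. Cultures at 2% hematocrit and 0.1% parasitemia were treated with compound across two generations (96 h, 37 C, 5% CO2).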

Assay [19] has as its target ATPase family AAA domain-containing protein 5 (Homo sapiens) (UniProt Q96QE3). Nature of the assay: Validation screen for small molecules that inhibit ELG1-dependent DNA repair in human embryonic kidney (HEK293T) cells expressing luciferase-tagged ELG1 (AID 493107). Also: nearly all actives have a fitted effect of over 70% in size. Also: potency is read from the fitted curve at half-maximal effect. The gist of the method: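 Cells are dispensed in 1536-well format, then 5-fluorouridine and compound are pinned in. After a 16 hr incubation at 37 °C and 5% CO2, ONE-Glo is added and luciferase measured on a CCD imager.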

Experimental findings from PubChem BioAssay (NCATS) are described below.

Records with an inconclusive call do not appear. Calls of active or inactive are those of the source. Unless noted, calls follow the shape of the dose curve; as a rule, active = well fitted curve in the direction sought with a large enough effect; inconclusive = small, poorly fitted or top-dose-only effect, or another doubt; inactive = no such curve, though single readings can be large; an effect the other way counts as inactive or inconclusive.

Sequence of Thioredoxin reductase 1, cytoplasmic (Rattus norvegicus) (O89049 whole entry, looked up): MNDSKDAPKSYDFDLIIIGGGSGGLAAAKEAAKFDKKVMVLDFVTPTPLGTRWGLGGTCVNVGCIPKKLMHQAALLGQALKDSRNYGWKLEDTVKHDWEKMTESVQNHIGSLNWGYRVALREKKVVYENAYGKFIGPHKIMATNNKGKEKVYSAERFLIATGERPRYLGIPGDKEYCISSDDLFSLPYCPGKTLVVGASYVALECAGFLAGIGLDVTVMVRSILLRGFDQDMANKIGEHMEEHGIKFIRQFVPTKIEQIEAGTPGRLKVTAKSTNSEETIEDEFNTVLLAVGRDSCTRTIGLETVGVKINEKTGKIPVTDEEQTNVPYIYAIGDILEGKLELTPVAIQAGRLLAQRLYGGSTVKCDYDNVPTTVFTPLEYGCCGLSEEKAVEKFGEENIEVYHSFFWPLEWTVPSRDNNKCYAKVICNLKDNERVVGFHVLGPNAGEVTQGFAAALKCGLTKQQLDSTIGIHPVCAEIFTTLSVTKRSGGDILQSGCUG
Sequence of Flap endonuclease 1 (Homo sapiens) (P39748 whole entry, looked up): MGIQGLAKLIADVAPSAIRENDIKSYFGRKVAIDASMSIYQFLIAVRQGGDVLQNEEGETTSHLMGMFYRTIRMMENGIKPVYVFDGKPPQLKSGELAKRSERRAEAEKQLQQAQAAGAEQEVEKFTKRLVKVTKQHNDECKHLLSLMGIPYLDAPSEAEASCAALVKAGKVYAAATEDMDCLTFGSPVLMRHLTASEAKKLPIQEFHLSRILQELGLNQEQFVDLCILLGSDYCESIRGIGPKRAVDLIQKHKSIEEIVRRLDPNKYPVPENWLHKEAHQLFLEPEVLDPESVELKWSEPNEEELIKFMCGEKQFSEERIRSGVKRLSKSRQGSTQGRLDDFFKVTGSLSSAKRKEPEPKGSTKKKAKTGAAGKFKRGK
Sequence of Thyrotropin receptor (Homo sapiens) (P16473 whole entry, looked up): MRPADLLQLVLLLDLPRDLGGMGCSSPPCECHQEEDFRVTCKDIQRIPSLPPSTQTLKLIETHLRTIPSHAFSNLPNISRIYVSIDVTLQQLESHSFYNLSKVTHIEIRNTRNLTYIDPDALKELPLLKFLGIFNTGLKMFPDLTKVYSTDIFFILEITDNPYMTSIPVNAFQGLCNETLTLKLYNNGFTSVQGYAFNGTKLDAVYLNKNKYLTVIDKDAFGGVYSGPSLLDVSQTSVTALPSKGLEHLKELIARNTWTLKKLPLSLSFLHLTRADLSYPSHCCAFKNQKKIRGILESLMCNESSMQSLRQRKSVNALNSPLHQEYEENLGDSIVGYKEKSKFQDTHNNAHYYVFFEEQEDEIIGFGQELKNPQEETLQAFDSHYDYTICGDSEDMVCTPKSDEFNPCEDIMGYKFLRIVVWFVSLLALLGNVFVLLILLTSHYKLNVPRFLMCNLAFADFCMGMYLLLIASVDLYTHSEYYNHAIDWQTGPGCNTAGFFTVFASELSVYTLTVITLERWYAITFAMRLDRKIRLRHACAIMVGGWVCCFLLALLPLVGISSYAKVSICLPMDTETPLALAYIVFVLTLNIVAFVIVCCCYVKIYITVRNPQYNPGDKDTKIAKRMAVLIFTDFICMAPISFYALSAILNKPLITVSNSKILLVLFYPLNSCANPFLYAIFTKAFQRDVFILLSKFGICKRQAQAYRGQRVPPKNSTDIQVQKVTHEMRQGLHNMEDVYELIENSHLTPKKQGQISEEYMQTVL
Sequence of Chromobox protein homolog 1 (Homo sapiens) (P83916 whole entry, looked up): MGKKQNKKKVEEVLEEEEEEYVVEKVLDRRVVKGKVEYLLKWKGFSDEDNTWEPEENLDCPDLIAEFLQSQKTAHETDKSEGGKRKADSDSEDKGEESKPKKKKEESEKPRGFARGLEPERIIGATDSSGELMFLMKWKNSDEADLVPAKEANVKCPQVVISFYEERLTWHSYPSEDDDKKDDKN
Sequence of Methanococcus maripaludis chaperonin (MmCpn) (Q6LX38 1-543): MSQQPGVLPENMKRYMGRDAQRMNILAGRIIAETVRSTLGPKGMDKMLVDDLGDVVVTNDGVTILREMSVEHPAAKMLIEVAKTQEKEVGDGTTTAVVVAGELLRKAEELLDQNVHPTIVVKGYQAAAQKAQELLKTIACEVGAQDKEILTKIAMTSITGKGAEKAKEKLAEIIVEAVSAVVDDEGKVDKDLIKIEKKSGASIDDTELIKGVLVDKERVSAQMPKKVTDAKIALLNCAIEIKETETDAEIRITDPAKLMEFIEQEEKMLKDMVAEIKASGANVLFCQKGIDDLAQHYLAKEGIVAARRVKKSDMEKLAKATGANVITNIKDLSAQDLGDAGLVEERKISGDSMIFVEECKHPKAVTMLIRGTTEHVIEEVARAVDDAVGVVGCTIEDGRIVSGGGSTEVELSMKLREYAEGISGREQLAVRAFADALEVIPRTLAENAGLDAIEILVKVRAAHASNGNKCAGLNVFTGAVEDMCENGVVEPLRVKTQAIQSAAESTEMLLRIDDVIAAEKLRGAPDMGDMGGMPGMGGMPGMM
Sequence of Transient receptor potential cation channel subfamily V member 1 (Homo sapiens) (Q8NER1 whole entry, looked up): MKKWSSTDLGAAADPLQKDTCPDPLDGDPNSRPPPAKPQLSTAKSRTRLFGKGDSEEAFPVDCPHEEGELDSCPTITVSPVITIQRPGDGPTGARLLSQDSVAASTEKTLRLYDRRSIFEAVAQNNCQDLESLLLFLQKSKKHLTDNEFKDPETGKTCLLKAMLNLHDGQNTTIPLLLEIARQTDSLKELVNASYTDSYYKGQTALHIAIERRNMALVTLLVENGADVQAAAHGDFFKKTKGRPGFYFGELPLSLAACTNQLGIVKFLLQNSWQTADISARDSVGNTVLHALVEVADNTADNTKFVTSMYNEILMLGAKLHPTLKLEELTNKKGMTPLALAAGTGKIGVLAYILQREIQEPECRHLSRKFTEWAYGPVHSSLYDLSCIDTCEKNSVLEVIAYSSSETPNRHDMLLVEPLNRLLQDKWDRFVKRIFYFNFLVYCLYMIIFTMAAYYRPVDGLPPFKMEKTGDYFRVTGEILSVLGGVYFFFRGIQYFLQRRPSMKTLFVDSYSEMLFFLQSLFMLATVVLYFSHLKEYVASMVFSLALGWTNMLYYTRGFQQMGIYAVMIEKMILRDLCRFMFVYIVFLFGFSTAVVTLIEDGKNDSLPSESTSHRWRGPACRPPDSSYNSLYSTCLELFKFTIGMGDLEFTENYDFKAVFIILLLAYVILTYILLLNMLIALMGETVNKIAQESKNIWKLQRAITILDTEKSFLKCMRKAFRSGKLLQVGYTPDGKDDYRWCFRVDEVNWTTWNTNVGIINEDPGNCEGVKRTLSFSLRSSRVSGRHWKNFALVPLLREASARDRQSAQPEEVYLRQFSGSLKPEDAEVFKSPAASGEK
Sequence of Thyrotropin-releasing hormone receptor (Homo sapiens) (P34981 whole entry, looked up): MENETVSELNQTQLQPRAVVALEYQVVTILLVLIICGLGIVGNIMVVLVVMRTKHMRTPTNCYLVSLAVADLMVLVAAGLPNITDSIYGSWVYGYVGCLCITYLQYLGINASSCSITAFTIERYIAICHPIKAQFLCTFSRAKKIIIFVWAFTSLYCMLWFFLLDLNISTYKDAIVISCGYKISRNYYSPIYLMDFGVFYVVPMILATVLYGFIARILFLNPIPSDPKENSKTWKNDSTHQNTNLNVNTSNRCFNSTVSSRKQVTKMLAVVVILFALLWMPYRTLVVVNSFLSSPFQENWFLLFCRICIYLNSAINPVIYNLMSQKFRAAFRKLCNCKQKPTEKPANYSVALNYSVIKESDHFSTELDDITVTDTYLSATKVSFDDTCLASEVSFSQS
Sequence of M-phase phosphoprotein 8 (Homo sapiens) (Q99549 whole entry, looked up): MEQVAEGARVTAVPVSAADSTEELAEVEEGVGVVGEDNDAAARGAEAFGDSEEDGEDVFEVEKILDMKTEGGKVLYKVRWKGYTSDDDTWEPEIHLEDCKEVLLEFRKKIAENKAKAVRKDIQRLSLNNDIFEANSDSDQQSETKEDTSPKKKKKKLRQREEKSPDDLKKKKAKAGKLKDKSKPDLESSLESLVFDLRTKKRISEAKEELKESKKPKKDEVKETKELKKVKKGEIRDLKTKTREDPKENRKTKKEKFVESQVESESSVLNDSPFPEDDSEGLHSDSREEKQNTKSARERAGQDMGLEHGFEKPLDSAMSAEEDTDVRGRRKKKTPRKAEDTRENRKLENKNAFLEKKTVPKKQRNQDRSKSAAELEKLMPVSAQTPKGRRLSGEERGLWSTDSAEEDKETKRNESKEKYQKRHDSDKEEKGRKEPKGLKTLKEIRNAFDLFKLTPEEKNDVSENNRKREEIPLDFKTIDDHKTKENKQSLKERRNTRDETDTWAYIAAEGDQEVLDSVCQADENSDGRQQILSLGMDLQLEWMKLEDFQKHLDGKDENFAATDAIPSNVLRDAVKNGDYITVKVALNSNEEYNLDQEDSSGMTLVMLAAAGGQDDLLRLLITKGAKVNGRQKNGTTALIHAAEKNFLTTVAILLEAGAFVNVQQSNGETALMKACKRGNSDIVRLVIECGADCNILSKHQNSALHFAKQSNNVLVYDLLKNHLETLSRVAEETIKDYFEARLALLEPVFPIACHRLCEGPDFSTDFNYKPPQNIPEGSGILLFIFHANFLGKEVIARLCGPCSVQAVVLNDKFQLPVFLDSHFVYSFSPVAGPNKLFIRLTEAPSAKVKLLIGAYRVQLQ
Sequence of D(1A) dopamine receptor (Homo sapiens) (P21728 whole entry, looked up): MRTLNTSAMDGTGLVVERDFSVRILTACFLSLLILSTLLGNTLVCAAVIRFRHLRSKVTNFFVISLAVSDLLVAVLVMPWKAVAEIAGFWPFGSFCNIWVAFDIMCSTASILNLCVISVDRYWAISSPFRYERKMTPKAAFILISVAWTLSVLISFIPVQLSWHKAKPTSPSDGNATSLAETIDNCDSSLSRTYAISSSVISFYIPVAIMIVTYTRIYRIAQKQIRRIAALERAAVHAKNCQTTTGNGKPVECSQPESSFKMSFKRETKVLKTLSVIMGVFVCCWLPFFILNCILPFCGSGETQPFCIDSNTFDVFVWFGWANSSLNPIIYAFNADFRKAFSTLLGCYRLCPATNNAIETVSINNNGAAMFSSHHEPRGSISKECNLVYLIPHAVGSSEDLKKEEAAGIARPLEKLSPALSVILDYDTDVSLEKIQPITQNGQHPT

With `N#CCCN`, the compound was classed as inactive in assay [1], in assay [6] and in assay [12]. Also, the Potency result in [2], in assay [3], in assay [4], in assay [5], in assay [7] and in assay [8] was “inactive” throughout. The Potency entry in [9], in assay [10] and in [11] was “inactive” in each case. In addition, the viability change in assay [11] was -4.25%.
As for `C[C@@H]1O[C@H](C[N+](C)(C)C)CS1`, the Potency result in assay [13], in [2], in assay [4], in [5], in [7] and in assay [8] was “inactive” in each case. Besides, the Potency result in assay [9], in [10] and in assay [11] was “inactive” each time. Besides, the compound was called inactive in assay [1], in [6], in assay [14], in [15] and in [12]. For the same compound, the activation in [16] was 11.2% (inactive). Moreover, the viability change in assay [11] stood at 8.63%.
With `N#CC(C#N)=Cc1cc(O)c(O)c(O)c1`, the Potency result in [13] and in [17] was “inactive” throughout. Further, the Potency in assay [4] was 39.8 µM (active). Further, the result in assay [14] was inactive. Moreover, the activation in assay [16] was 0.188% (inactive).
As for `COc1ccc(CNC(=O)/C=C/c2ccc3[nH]cc(CCN(C)C)c3c2)cc1`, in [18], the Potency is 11.7 µM (active). The compound was called inactive in assay [1], in assay [6], in assay [14], in [15] and in assay [12]. For the same compound, the Potency result in assay [2], in assay [3], in assay [4], in assay [5], in [7] and in assay [8] was “inactive” throughout. In addition, the Potency entry in assay [9], in assay [19] and in assay [11] was “inactive” in each case. The activation in [16] is -0.312% (inactive). The viability change in [11] is -0.218%.
Regarding `C[C@@H]1O[C@@H](O[C@H]2C[C@@H](O)[C@]3(CO)[C@@H]4C(CC[C@]3(O)C2)[C@@]2(O)CC[C@H]([C@@H]3COC(=O)C3)[C@@]2(C)C[C@H]4O)[C@H](O)[C@H](O)[C@H]1O` (stereo partly specified), the call in assay [1], in [6] and in assay [12] was inactive. The Potency result in assay [2], in [3], in assay [4], in assay [5], in assay [7] and in assay [8] was “inactive” each time. Moreover, the Potency result in assay [9] and in assay [10] was “inactive” each time. The Potency in [19] was 2.06 µM (active).
In the case of `CN1C2CCC1CC(OC(c1ccccc1)c1ccc(Cl)cc1)C2` (stereo unspecified), the Potency in assay [18] is 0.147 µM (active); in [13], 6.57 µM (active). Also, the call in assay [15] was inactive. Moreover, in [16], the activation was 8.88% (inactive).
Regarding `O=[N+]([O-])/C=C/c1ccc2c(c1)OCO2`, the Potency in [2] was 7.52 µM (active); in [5], 14.1 µM (active); in assay [19], 20.6 µM (active). Moreover, the Potency result in assay [3], in assay [4], in [7], in assay [8] and in [10] was “inactive” throughout. Besides, the compound was called inactive in [6] and in assay [12].
On to `C[N+]1(C)CCc2cc3c(cc2[C@H]1[C@@H]1OC(=O)c2c1ccc1c2OCO1)OCO3`, for which the result in [1], in assay [6] and in [12] was inactive. For the same compound, the Potency result in [2], in assay [3], in [4], in assay [7], in [8] and in [9] was “inactive” throughout. The Potency result in assay [10], in assay [19] and in [11] was “inactive” each time. The viability change in assay [11] is -0.563%.
With `O=[N+]([O-])c1cc(I)c(O)c(I)c1`, the Potency result in assay [17] was “inactive”.
